Reference: PubChem BioAssay
The source made the active and inactive calls.

Assays:
[1] = test system: Plasmodium falciparum Sir2 (PF13_0152, Sir2A); experiment: pfSir2 binders on small-molecule microarrays, primary screen, biochemical, small-molecule microarray, 635 nm fluorescence (AID 1098); details: small-molecule microarray binding, fluorescence 635 nm; higher = more signal;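 note: score merges spot fluorescence intensity with its signal-to-noise ratio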
[2] = small-molecule microarray binders of probe aDKK1, primary screen, biochemical, biotinylated probe, 635/667 nm fluorescence (AID 1099); details: higher = more signal;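 note: score merges 667nm spot fluorescence with signal to noise across triplicate slides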
[3] = small-molecule microarray binders of probe aCHRDL2, primary screen, biochemical, biotinylated probe, 635/667 nm fluorescence (AID 1100); details: higher = more signal
[4] = splicing luciferase reporter signal modulators, primary screen, spliceosome inhibition project, cell-based, HEK293, splice +/- reporter (AID 1101); details: luminescence, 24 h, higher = more signal, called active from +8 up or from −8 down;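 note: HEK293 cells carrying a splicing-competent luciferase reporter gene; test concentration not given here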
[5] = biological target: Fibroblast growth factor 10 (Homo sapiens) (UniProt O15520); experiment: FGF10 binders on small-molecule microarrays, primary screen, biochemical, small-molecule microarray, 635 nm fluorescence (AID 1102); details: FGF10 binding, fluorescence 635 nm, higher = more signal
[6] = test system: glycogen synthase kinase-3 (GSK3A per assay name; protocol says GSK3B); experiment: GSK3 binders on small-molecule microarrays, primary screen, biochemical, small-molecule microarray, 635 nm fluorescence, GSK3A (AID 1103); details: small-molecule microarray binding, fluorescence 635 nm; higher = more signal; note: the record names both GSK3A and GSK3B
[7] = biological target: Epidermal growth factor receptor (Homo sapiens) (UniProt P00533); experiment: EGFR binders on small-molecule microarrays, primary screen, biochemical, small-molecule microarray, 635 nm fluorescence (AID 1104); details: EGFR binding, higher = more signal;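 note: score merges 667 nm emission intensity with spot signal to noise over triplicate slides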
[8] = biological target: Follistatin-related protein 3 (Homo sapiens) (UniProt O95633); experiment: FSTL3 binders on small-molecule microarrays, primary screen, biochemical, small-molecule microarray, 635 nm fluorescence (AID 1105); details: FSTL3 binding, higher = more signal;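 note: score merges emission near 667 nm and signal to noise per printed spot across three slides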
[9] = biological target: Dickkopf-related protein 1 (Homo sapiens) (UniProt O94907); experiment: DKK1 binders on small-molecule microarrays, primary screen, biochemical, small-molecule microarray, 635 nm fluorescence scan (AID 1106); details: DKK1 binding, higher = more signal;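 note: score merges emission near 667 nm with signal to noise over three replicate slides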
[10] = test system: Inhibin beta A chain (activin A); experiment: INHBA (activin A) binders on microarrays, primary screen, biochemical, small-molecule microarray, 635 nm fluorescence scan (AID 1107); details: small-molecule microarray binding, higher = more signal;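 note: mouse activin A protein probed at 4.33 µg/mL on printed slides; score merges bound-protein fluorescence near 667 nm with spot signal-to-noise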
[11] = test system: Human papillomavirus type 1a protein E7 (residues 44-93); experiment: HPV1a E7 fragment binders on microarrays, primary screen, biochemical, small-molecule microarray, residues 44-93, 635 nm fluorescence (AID 1108); details: small-molecule microarray binding, fluorescence 635 nm; higher = more signal;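 note: E7 fragment applied at 1 µg/mL in TBST for 1 h at 4 C; score combines spot fluorescence with its signal to noise ratio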
[12] = modulators of HCV replicon luciferase signal, primary screen, HCV replication inhibitor project, Huh7 cells, luciferase reporter (AID 1109); details: 48 h, higher = more signal;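 note: huh7 hepatoma cells harbouring a luciferase neomycin HCV replicon reporter; luciferase luminescence as measure of HCV replicon replication; test concentration not given here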
[13] = biological target: Left-right determination factor 2 (Homo sapiens) (UniProt O00292); experiment: LEFTY2 binders on small-molecule microarrays, primary screen, biochemical, small-molecule microarray, 635 nm fluorescence scan (AID 1110); details: LEFTY2 binding, higher = more signal
[14] = biological target: Calmodulin-1 (Homo sapiens) (UniProt P0DP23); experiment: CALM1 binders on microarrays, EGTA buffer, profiling panel, biochemical, small-molecule microarray, Cy5-labelled CALM1 (AID 1111); details: Cy5-CALM1 binding fluorescence, higher = more signal;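 note: labelled calmodulin applied in Tris saline Tween buffer holding calcium plus EGTA and DTT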
[15] = biological target: Calmodulin-1 (Homo sapiens) (UniProt P0DP23); experiment: calcium-bound CALM1 binders on microarrays, profiling panel, artefact control for SMM control-protein annotation, biochemical, small-molecule microarray, Cy5-labelled CALM1, plus calcium (AID 1112); details: Cy5-CALM1 binding fluorescence, higher = more signal;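 note: score merges spot fluorescence with signal to noise from triplicate slides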
[16] = small-molecule microarray binders of probe aWnt5a, primary screen, biochemical, biotinylated probe, 635/667 nm fluorescence (AID 1113); details: higher = more signal;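 note: score merges 667 nm fluorescence intensity with signal-to-noise per printed feature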
[17] = small-molecule microarray binders of probe aShh, primary screen, biochemical, biotinylated probe, 635/667 nm fluorescence (AID 1114); details: higher = more signal;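 note: probe is biotin-labelled aShh protein from a stem cell growth factor screen; measures binding of labelled protein to compounds printed on the slide; score merges feature fluorescence at 667 nm with signal-to-noise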
[18] = small-molecule microarray binders of probe aNog, primary screen, biochemical, biotinylated probe, 635/667 nm fluorescence (AID 1115); details: higher = more signal;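 note: probe is biotinylated aNog protein used at 0.15 µg/mL for 1 h at 4 C; z-score combines 667 nm fluorescence of each spot with its signal to noise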
[19] = biological target: Torsin-1A-interacting protein 1 (Homo sapiens) (UniProt Q5JTV8); experiment: LAP1 binders from COS7 cell lysate, primary screen, small-molecule microarray, 635/667 nm fluorescence (AID 1116); details: COS7-hLAP1 lysate binding, 635 nm fluorescence, higher = more signal
[20] = biological target: Alpha-bungarotoxin (Bungarus multicinctus) (UniProt P60615); experiment: alpha-bungarotoxin binders on microarray, profiling panel, artefact control for SMM control protein annotation, biochemical, small-molecule microarray, Alexa647 label, 635/667 nm fluorescence (AID 1117); details: alpha-BTX-A647 binding fluorescence, higher = more signal
Sequence of Alpha-bungarotoxin (Bungarus multicinctus) (P60615 whole entry, looked up): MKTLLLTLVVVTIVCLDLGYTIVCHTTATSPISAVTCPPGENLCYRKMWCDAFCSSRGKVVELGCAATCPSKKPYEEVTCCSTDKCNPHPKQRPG

Sequence of Dickkopf-related protein 1 (Homo sapiens) (O94907 whole entry, looked up): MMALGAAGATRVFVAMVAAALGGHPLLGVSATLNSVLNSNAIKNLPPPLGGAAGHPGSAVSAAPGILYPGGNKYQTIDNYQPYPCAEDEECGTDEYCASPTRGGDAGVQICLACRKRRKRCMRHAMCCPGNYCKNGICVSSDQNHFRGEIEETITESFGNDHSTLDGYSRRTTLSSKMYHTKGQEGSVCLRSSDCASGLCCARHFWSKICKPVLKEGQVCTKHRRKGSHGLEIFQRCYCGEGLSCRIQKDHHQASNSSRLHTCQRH
Sequence of Left-right determination factor 2 (Homo sapiens) (O00292 whole entry, looked up): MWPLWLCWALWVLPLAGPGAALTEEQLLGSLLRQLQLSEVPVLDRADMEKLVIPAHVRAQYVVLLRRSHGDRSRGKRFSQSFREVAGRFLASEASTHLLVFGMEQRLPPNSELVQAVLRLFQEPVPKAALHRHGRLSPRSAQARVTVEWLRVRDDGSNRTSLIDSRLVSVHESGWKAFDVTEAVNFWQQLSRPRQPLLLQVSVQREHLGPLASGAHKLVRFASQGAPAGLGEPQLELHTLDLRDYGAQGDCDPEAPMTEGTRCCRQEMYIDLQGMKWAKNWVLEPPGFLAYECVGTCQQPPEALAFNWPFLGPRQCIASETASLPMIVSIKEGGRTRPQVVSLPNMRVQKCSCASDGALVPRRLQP
Sequence of Fibroblast growth factor 10 (Homo sapiens) (O15520 whole entry, looked up): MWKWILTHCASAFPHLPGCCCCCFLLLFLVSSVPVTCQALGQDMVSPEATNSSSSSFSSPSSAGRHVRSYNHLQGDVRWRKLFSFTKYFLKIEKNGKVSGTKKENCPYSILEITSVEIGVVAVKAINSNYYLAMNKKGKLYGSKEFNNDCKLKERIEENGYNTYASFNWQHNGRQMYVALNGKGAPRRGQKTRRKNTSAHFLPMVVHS
Sequence of Follistatin-related protein 3 (Homo sapiens) (O95633 whole entry, looked up): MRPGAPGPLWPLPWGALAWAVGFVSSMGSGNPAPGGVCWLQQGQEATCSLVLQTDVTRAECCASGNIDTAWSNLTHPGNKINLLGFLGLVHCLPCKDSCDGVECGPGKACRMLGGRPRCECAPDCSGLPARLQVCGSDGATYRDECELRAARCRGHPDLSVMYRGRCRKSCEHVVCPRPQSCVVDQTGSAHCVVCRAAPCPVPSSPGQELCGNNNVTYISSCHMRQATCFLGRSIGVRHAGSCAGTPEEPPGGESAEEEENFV
Sequence of Epidermal growth factor receptor (Homo sapiens) (P00533 whole entry, looked up): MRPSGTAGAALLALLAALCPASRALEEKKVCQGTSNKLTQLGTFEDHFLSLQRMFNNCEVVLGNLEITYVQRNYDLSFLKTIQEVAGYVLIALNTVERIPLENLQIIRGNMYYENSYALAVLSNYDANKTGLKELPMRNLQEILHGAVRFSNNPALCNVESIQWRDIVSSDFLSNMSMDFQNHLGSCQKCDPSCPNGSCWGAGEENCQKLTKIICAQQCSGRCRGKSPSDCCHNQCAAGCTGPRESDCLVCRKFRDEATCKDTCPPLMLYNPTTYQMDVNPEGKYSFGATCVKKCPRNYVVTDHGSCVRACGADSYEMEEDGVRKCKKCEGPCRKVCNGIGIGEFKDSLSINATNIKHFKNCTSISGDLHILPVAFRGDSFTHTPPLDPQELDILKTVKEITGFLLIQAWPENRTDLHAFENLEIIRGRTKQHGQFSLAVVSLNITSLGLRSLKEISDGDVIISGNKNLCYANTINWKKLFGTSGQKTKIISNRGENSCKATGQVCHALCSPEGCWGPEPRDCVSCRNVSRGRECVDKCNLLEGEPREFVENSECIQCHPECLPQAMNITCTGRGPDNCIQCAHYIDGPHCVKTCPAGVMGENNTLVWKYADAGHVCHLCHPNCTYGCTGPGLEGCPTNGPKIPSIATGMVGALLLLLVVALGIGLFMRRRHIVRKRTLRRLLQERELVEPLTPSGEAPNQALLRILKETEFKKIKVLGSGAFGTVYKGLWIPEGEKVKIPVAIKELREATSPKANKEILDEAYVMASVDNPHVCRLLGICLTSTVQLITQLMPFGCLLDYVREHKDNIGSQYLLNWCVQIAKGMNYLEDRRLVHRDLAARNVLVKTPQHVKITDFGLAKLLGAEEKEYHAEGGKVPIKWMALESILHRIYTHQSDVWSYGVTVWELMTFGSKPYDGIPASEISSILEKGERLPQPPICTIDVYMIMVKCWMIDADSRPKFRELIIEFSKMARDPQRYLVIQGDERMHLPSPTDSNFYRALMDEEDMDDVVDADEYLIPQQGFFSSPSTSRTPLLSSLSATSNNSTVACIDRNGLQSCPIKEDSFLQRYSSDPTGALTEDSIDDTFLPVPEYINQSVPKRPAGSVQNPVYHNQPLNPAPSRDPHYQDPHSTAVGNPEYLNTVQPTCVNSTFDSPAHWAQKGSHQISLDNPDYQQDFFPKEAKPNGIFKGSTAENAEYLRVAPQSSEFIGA
Sequence of Torsin-1A-interacting protein 1 (Homo sapiens) (Q5JTV8 whole entry, looked up): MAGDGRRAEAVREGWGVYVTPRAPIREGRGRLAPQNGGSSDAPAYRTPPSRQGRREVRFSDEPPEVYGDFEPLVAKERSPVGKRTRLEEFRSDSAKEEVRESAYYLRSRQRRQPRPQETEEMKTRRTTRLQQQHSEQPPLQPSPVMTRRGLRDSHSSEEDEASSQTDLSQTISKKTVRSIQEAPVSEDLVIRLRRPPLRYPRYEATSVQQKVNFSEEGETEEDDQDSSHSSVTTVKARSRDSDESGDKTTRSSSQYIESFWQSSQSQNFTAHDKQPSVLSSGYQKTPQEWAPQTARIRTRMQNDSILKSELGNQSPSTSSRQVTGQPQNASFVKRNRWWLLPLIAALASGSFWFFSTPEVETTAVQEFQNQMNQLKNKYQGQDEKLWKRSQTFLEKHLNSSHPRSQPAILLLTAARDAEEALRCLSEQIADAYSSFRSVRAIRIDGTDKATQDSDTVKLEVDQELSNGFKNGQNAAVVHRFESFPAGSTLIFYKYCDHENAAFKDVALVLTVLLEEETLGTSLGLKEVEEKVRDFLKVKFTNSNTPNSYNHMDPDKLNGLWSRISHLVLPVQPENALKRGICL

| Structure (SMILES) | composite z-score [1] | composite z-score [2] | composite z-score [3] | z-score [4] | composite z-score [5] | composite z-score [6] | composite z-score [7] | composite z-score [8] | composite z-score [9] | composite z-score [10] | composite z-score [11] | z-score [12] | composite z-score [13] | composite z-score [14] | composite z-score [15] | composite z-score [16] | composite z-score [17] | composite z-score [18] | composite z-score [19] | composite z-score [20] |
| --- | --- | --- | --- | --- | --- | --- | --- | --- | --- | --- | --- | --- | --- | --- | --- | --- | --- | --- | --- | --- |
| CC(C)CNC(=O)[C@@]1(c2ccc([N+](=O)[O-])cc2)CC(=O)N(CC23CC4CC(CC(C4)C2)C3)[C@@H]1c1ccc(CO)cc1I | 1.13 | 0.109 | 0.0793 | -0.125 (inactive) | 1.04 | 1.3 | 0.578 | 1.08 | 0.808 | 0.383 | 1.39 | -3.18 | 0.539 | 0.404 | -0.111 | -0.0587 | -0.0685 | -0.289 | 0.798 | 0.504 |
| Cc1ccc(S[C@]2(C(=O)NCCN3CCOCC3)CC(=O)N(Cc3cc(C(F)(F)F)cc(C(F)(F)F)c3)[C@@H]2c2ccc(CO)cc2I)cc1 | 1.4 | 0.104 | 0.868 | -2.04 (inactive) | -0.743 | -0.799 | -0.981 | -0.492 | -1.34 | 0.551 | 0.105 | -1.59 | -1.45 | -0.452 | 0.492 | -0.176 | -0.331 | -0.389 | -0.604 | -0.306 |
| O=C1O[C@@H](c2ccccc2)[C@@H](c2ccccc2)N2[C@@H](c3ccccc3OCCO)[C@]3(C(=O)Nc4ccc(C#CC5(O)CCCCCC5)cc43)[C@@H](C(=O)Nc3nc4ccccc4s3)[C@H]12 | 1.04 | -0.0444 | -0.0735 | 0.554 (inactive) | 0.68 | 1.25 | 0.369 | 0.996 | 0.28 | 0.251 | 1.38 | -3.09 | 0.628 | 0.688 | 0.226 | -0.0495 | -0.0685 | -0.0065 | 0.367 | 0.744 |
| C=CC(COC(C)=O)NS(=O)(=O)c1ccc(Br)cc1 (stereo not given) | 0.669 | -0.461 | -0.501 | 0.217 (inactive) | 0.632 | 0.903 | 0.642 | 1.01 | 0.684 | 0.12 | 0.62 | -0.437 | 0.65 | -0.467 | -0.883 | 0.093 | 0.0948 | -0.149 | 0.366 | 0.601 |
| COCCOC(=O)N1C(=O)[C@@]2(c3cc(C#CCCO)ccc31)[C@H](c1ccccc1OCCO)N1[C@H](c3ccccc3)[C@H](c3ccccc3)OC(=O)[C@H]1[C@@H]2C(=O)N1CCN(c2ncccn2)CC1 | 0.55 | 0.75 | 0.537 | -0.381 (inactive) | 0.74 | 1.22 | 0.965 | 1.39 | 0.682 | 0.617 | 1.43 | -1.92 | 1.15 | 1.33 | 0.569 | 0.203 | 0.141 | 0.435 | 1.16 | 0.994 |
